Assay outcomes: PubChem BioAssay, several laboratories
SENP7 block: inhibitors of human SENP7 protease. inhibition, % at 5 µM. Q9BQF6. 330,000 tested, 1.5% active. recombinant SENP7, Z-RLRGG-aminoluciferin luminescence, 40 min;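 active means inhibition above about 50% at the single test dose, limit read from the data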;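 further: plate controls were DMSO with enzyme for no effect and no enzyme buffer wells for full effect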
SENP6 inh: SENP6 protease inhibition. 330,000 tested, 1.8% active. inhibition, % at 10 µM. Recombinant SENP6 catalytic domain, aminoluciferin luminescence. Q9GZR1;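 active means inhibition above about 50% at the single tested dose, limit read from the data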;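 further: plate controls were DMSO wells with enzyme for no effect and DMSO wells lacking enzyme for full effect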
SENP8 block-1: inhibitors of human SENP8 protease; Q96LD8; purified SENP8, Z-RLRGG-aminoluciferin cleavage, luminescence; inhibition, % at 10 µM; 330,000 tested, 1.2% active; AID 2540; in the data active means inhibition above about 50%
EBI2 block: blocks human EBI2 receptor beta-arrestin signaling | P32249 | EBI2 beta-arrestin recruitment, luminescence, 7a,25-OHC stimulated | inhibition, % at 5 µM | 360,000 tested, 0.81% active; in the data active means inhibition above about 38%;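 further: enzyme fragment complementation signal reports receptor beta-arrestin coupling in cells; 0% = agonist plus DMSO wells and 100% = wells without agonist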
Target sequence (P32249 whole entry, looked up, the tested form may be a part): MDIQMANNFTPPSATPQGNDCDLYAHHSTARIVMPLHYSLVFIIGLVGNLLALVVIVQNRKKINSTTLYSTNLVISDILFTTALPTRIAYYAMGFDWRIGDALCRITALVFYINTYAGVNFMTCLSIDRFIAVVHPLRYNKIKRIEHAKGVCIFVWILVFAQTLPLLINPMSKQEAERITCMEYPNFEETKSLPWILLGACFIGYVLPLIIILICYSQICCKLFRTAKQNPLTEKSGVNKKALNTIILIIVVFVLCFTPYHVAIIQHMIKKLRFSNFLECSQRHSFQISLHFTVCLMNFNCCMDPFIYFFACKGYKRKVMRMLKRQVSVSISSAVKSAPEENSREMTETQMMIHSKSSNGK
SENP8 block-2: blocks human SENP8 cleavage of Nedd8 substrate. recombinant SENP8, Nedd8 substrate fluorescence. 360,000 tested, 0.64% active. Q96LD8. AID 602440. inhibition, % at 20 µM; in the data active means inhibition mostly above about 40%, no sharp cut-off; inactive means mostly below about 27%
AHR act: activates the human aryl hydrocarbon receptor. 320,000 tested, 2.5% active. AHR-responsive luciferase reporter cells, luminescence. activation, % at 5 µM. P35869; in the data active means activation above about 47%;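 further: 0% = vehicle wells and 100% = reference agonist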
* marks the source's active call; other numbers are inactive results; . = not tested or not shown. Most compounds without a hit are left out; they make up all but 5% or so of the library.

SMILES | SENP7 block | SENP6 inh | SENP8 block-1 | EBI2 block | SENP8 block-2 | AHR act
Cc1nn(-c2ccc(Cl)cc2)c(=O)c2ccccc12 | -13 | -8 | -12 | 5 | -25 | 54*
COC(=O)c1ccc(NC(=O)CN2CCN(c3ccccn3)CC2)cc1 | 1 | -8 | 1 | 4 | 8 | 3
Cc1nc(Cl)sc1C(=O)Nc1ccc(F)cc1 | . | . | . | 5 | 10 | .
CN(C)S(=O)(=O)c1cccc(NC(=S)N/N=C/c2ccc(O)c(O)c2O)c1 | . | . | . | -9 | 43* | .
Cc1ccc(Cc2nc(-c3ccccn3)no2)cc1 | 14 | 6 | -5 | 4 | 4 | 8
Clc1ccc(Nc2ncnc3ccc(Br)cc23)cc1 | -2 | -30 | -7 | -2 | -105 | 67*
COc1ccc(S(=O)(=O)N2CCN(C(=O)c3cc(C)oc3C)CC2)cc1OC | 10 | -9 | -1 | 1 | 7 | 0
CCc1cc2c(=O)[nH]c(N3CCCC3)nc2s1 | 5 | -6 | 1 | -11 | -264 | 14
Cc1ccc(NS(=O)(=O)c2ccc(OCC(=O)NCc3ccccn3)cc2)cc1 | -9 | 0 | -6 | -14 | 3 | 5
O=C(Nc1nnc(Cc2ccccc2)s1)c1ccccc1 | -5 | 23 | -10 | -7 | 5 | 54*
Nc1nc(-c2ccc(Cl)cc2Cl)cn1N | -5 | -1 | -2 | 9 | -47 | 65*
O=C(CC1Sc2ccccc2NC1=O)Nc1cccnc1 (stereo unspecified) | 3 | 11 | 5 | -17 | 4 | 29
COC(=O)c1cn(NC(=O)c2ccccc2[N+](=O)[O-])c(=O)c2ccccc12 | -3 | 20 | 7 | 6 | 11 | 0
Nc1ccc2c(c1)Nc1ccccc1CC2 | 6 | 2 | -10 | -6 | 3 | 50*
O=[N+]([O-])c1ccc2[nH]c(O)c(N=NC(=S)Nc3cccnc3)c2c1 | -7 | -20 | -4 | 30 | 42* | 62*
Cc1ccc(C2=NN3C(C2)c2ccccc2OC32C(=O)Nc3ccccc32)cc1 (stereo unspecified) | -5 | 30 | 24 | 17 | -296 | 47*
CCN(c1ccc(N=Cc2c(O)n(Cc3ccc(OC)cc3)c(=O)c3ccccc23)cc1)C(C)C | . | . | . | 13 | 30 | .
CCN1C[C@@H]2[C@@H]3C(=O)N(Cc4ccccc4)C(=O)[C@@H]3[C@](C)(C1=O)N2C(=O)c1ccccc1 | . | . | . | -13 | 15 | .
CCc1cc(=O)oc2cc(C)cc(OCC(=O)NCc3ccncc3)c12 | -11 | 11 | 5 | -11 | -304 | 75*
O=C(N/N=C/c1cccnc1)c1cc(C2CC2)nc2ccccc12 | 3 | 3 | 3 | 1 | -12 | 48*
C=CCNc1nc(NCc2cccc(OC)c2)c2sc(-c3ccccc3)cc2n1 | . | . | . | 57* | -350 | .
COCCOCCn1c(/C=C/c2ccccc2)nc2ccccc21 | 38 | 74* | 61* | 12 | -381 | 8
CC(C)(C)OC(=O)N1CCC(NC(=O)c2nc[nH]c2C(=O)N2CCN(c3ccccc3)CC2)CC1 | 3 | 0 | 7 | 4 | 5 | -1
Cc1[nH]c2ccccc2c1N=Nc1ccc(F)cc1 | -6 | 15 | -8 | 37 | 47* | 67*
N#C/C(=C(/O)COc1ccccc1)c1nc2ccccc2s1 | -1 | 1 | 29 | -10 | 5 | 4
SMILES | SENP7 block | SENP6 inh | SENP8 block-1 | EBI2 block | SENP8 block-2 | AHR act
CC(=O)Nc1sc2c(c1-c1nc3ccccc3s1)CN(C(C)C)CC2 | -6 | -13 | -11 | 13 | -457 | 74*
c1ccc2c(c1)ncn2Cc1nnc2sc(-c3ccc4c(c3)OCO4)nn12 | -2 | 4 | 1 | -6 | 14 | 50*
CCOc1ccc(-c2nc(C#N)c(NCc3ccc4c(c3)OCO4)o2)cc1 | -6 | -6 | 3 | 9 | -388 | 56*
COc1ccc(Cc2c(-c3ccc(Cl)cc3)nc3c(C)cc(Br)cn23)c(C)c1 | . | . | . | -2 | -4 | .
O=c1c(Cl)c(N/N=C/c2ccc(Cl)cc2)cnn1-c1ccccc1 | 3 | -4 | -7 | -12 | -360 | 50*
Cc1ccc(-c2csc3ncnc(Nc4ccc(N5CCOCC5)cc4)c23)cc1 | 5 | 6 | 2 | -6 | -42 | 78*
O=C(COC(=O)C1CCN(c2ccc(C(F)(F)F)cn2)CC1)Nc1cccc(F)c1 | -1 | 1 | -8 | 0 | -32 | 4
O=C(O)/C=C/c1ccc(O)cc1 | -4 | 13 | 2 | 1 | 26 | 0
